We go through 24 compounds from PubChem BioAssay (Tox21).

Several values for one entry are separate records, joined by “and”; a condition that tells them apart may be missing. Equal values may be shown once. Inconclusive results are not listed. Entries that show only a call come without a potency. Values without a mark were called inactive. Activity calls are given as the source filed them. The call rests on the fitted dose curve; in most records, active means well fitted activation curve with a large enough effect in the repeat runs; inconclusive means weak or mixed curves; inactive means flat fitted curve, though single readings scatter.
Potency means the concentration at half of the fitted maximal effect.

A short description of the assay: A CellTox Green Cytotoxicity Assay to monitor cytotoxicity in HEK293 cells - 40 hour (AID 1224871). Further: nearly all actives have a fitted effect of over 45% in size. To be noted: CellTox Green fluorescence; series mostly up to 76.8 µM. The essentials:
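Dead-cell fluorescence measured kinetically: asymmetric cyanine dye, HEK293, 600 cells/well, 5 h settle, 23 nL cpd/DMSO, 37 C, reads 0–40 h every 8 h.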
As to `Clc1cc(Cl)c(-c2c(Cl)c(Cl)cc(Cl)c2Cl)cc1Cl`, the Potency result was “inactive”.
Turning to `O=C(O)CCn1c2c(c3ccccc31)C[C@H](NS(=O)(=O)c1ccc(F)cc1)CC2`, the Potency result is “inactive”.
On the same count and under the same terms, to `CCCCCCCCCCCCCc1ccccc1` belongs “inactive”.
On the same count and under the same terms, the same measure for `CCCCCCC(C)OC(=O)COc1nc(F)c(Cl)c(N)c1Cl` (centres undefined): “inactive”; for `C/C=C/c1ccc(OC)c(OC)c1`: “inactive”.
Still for that read-out and setting: the same measure for `O=C(O)CCCCCCC(=O)O`: “inactive”; for `Cc1cc(C)c(C=O)c(C)c1`: “inactive”; for `CCC(C)C(=O)OC` (centres undefined): “inactive”.
On to `CCCCCCCC(C)=O`, for which the Potency result was “inactive”.
Still for that read-out and setting: to `CCCCC(CC)COC(=O)c1ccc(O)cc1` (centres undefined) belongs 43.5 µM (active) and 21.9 µM (active); to `Clc1nc2ccccc2s1`, “inactive”.
For the compound `COc1nccnc1CC(C)C`, the Potency entry was “inactive”.
Same read-out and setting: to `CCOB(OCC)OCC` belongs “inactive”.
Take `CCC(=O)CC(C)CC` (centres undefined): the cytotoxicity increase is 5.38% [at 0.29 µM].
For the compound `c1ccc(Sc2ccccc2)cc1`, the Potency entry was “inactive”.
Regarding `CCCCCCCCCCc1ccccc1`, the Potency result was “inactive”.
Same read-out and setting: to `CC(C)=CC1CC(C)CCO1` (centres undefined) belongs “inactive”; to `CCc1ccc(O)c(C(C)(C)C)c1`, 38.9 µM (active); to `CCC(C)c1ccccc1` (centres undefined), “inactive”.
Take `Cc1cc(=O)[nH]c(=O)[nH]1`: the Potency entry is “inactive”.
Turning to `O=S(=O)(O)CCCN1CCOCC1`, the Potency result is “inactive”.
In the case of `Cc1cn[nH]c1`, the Potency result was “inactive”.
Turning to `CC(CN(C)C)CN1c2ccccc2CCc2ccccc21` (centres undefined), the Potency entry is “inactive”.
Turning to `O=Cc1ccc(F)cc1`, the Potency entry is “inactive”.
